Measured values published in PubChem BioAssay (NCI).
Compounds without any hit were thinned out: in the full panel of roughly 83,000, 20% have a hit.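 Assay: single dose, 48 h. Readout: percent growth (0 = no net growth; negative = cell death). Active: <10.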 Activity calls are given as the source filed them.

Experiments:
Test in all cases: NCI-60 one-dose screen, 48 h (100 = growth as untreated, 0 = no growth, -100 = all killed)
Conditions in all cases: 10 µM
NCI-H23 lung = tested on: NCI-H23 lung
NCI-H226 lung = tested on: NCI-H226 lung
NCI-H322M lung = tested on: NCI-H322M lung
HOP-62 NSCLC = tested on: HOP-62 NSCLC
NCI-H460 lung = tested on: NCI-H460 lung
HOP-92 NSCLC = tested on: HOP-92 NSCLC
NCI-H522 lung = tested on: NCI-H522 lung
A549/ATCC NSCLC = tested on: A549/ATCC NSCLC
786-0 renal = tested on: 786-0 renal
COLO 205 colon = tested on: COLO 205 colon
DU-145 prostate = tested on: DU-145 prostate
K-562 leukemia = tested on: K-562 leukemia
MALME-3M melanoma = tested on: MALME-3M melanoma
MDA-MB-231 breast = tested on: MDA-MB-231 breast
SF-268 CNS = tested on: SF-268 CNS
SF-295 CNS = tested on: SF-295 CNS
SF-539 CNS = tested on: SF-539 CNS
UACC-257 melanoma = tested on: UACC-257 melanoma
M14 melanoma = tested on: M14 melanoma

Measured: growth

C/C(=N\NC(N)=S)c1ccc(Nc2nc(SC(C)C)nc(-c3ccccc3)c2C#N)cc1
active: HOP-92 NSCLC -11.1%
inactive: NCI-H23 lung 52.5% | NCI-H226 lung 27.5% | NCI-H322M lung 74.3% | HOP-62 NSCLC 34.4% | NCI-H460 lung 41.7% | NCI-H522 lung 78% | A549/ATCC NSCLC 53.7% | 786-0 renal 18.2% | COLO 205 colon 92.5% | DU-145 prostate 70.5% | K-562 leukemia 87.2% | MALME-3M melanoma 55.7% | MDA-MB-231 breast 40.5% | SF-268 CNS 54.8% | SF-295 CNS 44.3% | SF-539 CNS 30.7% | UACC-257 melanoma 85.1% | M14 melanoma 77.4%

Cc1ccc(/C=C/C(=O)c2ccc(S(=O)(=O)NCCNc3nc(Nc4ccc(F)cc4)nc(N(C)C)n3)cc2)cc1
inactive: NCI-H23 lung 36.5% | NCI-H322M lung 48.5% | HOP-62 NSCLC 56.2% | NCI-H522 lung 71.3% | A549/ATCC NSCLC 41.3% | COLO 205 colon 35.4% | DU-145 prostate 30% | K-562 leukemia 12.2% | MALME-3M melanoma 69.1% | MDA-MB-231 breast 38.6% | SF-268 CNS 34.6% | SF-295 CNS 37.7% | SF-539 CNS 41.6% | UACC-257 melanoma 61.2% | M14 melanoma 14.6%
active: NCI-H226 lung -1.6% | NCI-H460 lung 0.319% | HOP-92 NSCLC -18.2% | 786-0 renal -32%

Cc1ccc2nc(COc3ccc(C(=O)NNC(=S)NC(=O)c4ccccc4)cc3)[nH]c2c1
inactive: NCI-H23 lung 53.3% | NCI-H226 lung 60.7% | NCI-H322M lung 80.7% | HOP-62 NSCLC 45.4% | NCI-H460 lung 20.5% | HOP-92 NSCLC 80.6% | NCI-H522 lung 60.5% | A549/ATCC NSCLC 53.9% | 786-0 renal 74.4% | COLO 205 colon 84% | DU-145 prostate 64.7% | K-562 leukemia 21.8% | MALME-3M melanoma 80.9% | MDA-MB-231 breast 71.5% | SF-268 CNS 55.2% | SF-295 CNS 25.3% | SF-539 CNS 41.9% | UACC-257 melanoma 83.4% | M14 melanoma 65.2%

O=C(NO)c1ccc(CNC(=O)[C@H]2Cc3c([nH]c4ccccc34)[C@H](c3ccccc3)N2)cc1
active: HOP-92 NSCLC -2.26% | NCI-H522 lung -8.88% | COLO 205 colon -55.5% | MDA-MB-231 breast 7.55%
inactive: NCI-H23 lung 34% | NCI-H226 lung 64.2% | NCI-H322M lung 43.2% | HOP-62 NSCLC 18.7% | NCI-H460 lung 27.7% | A549/ATCC NSCLC 50.6% | 786-0 renal 53.9% | DU-145 prostate 29.5% | K-562 leukemia 11.6% | MALME-3M melanoma 15.2% | SF-268 CNS 40.3% | SF-295 CNS 17.7% | SF-539 CNS 34% | UACC-257 melanoma 21.4% | M14 melanoma 27.5%

CN1C(=O)N(C)C2SC(N/N=C/c3ccccc3F)=NC21 (stereo not given)
inactive: NCI-H23 lung 76.5% | NCI-H226 lung 92.4% | NCI-H322M lung 97.2% | HOP-62 NSCLC 68.3% | NCI-H460 lung 58.2% | HOP-92 NSCLC 124% | NCI-H522 lung 46.1% | A549/ATCC NSCLC 63.1% | 786-0 renal 68.7% | COLO 205 colon 100% | DU-145 prostate 94.7% | K-562 leukemia 17.2% | MALME-3M melanoma 59.4% | MDA-MB-231 breast 50.2% | SF-268 CNS 78.7% | SF-295 CNS 62% | SF-539 CNS 54.3% | UACC-257 melanoma 82.7% | M14 melanoma 36.5%

COC(=O)c1c(C(=O)OC)c2n(c1C)[C@@H]([C@@H](C)[C@H]1CC[C@H]3[C@@H]4CCC5=CC(=O)CC[C@]5(C)[C@H]4CC[C@]13C)SC2
inactive: NCI-H23 lung 25% | NCI-H226 lung 15.7% | NCI-H322M lung 72.8% | HOP-62 NSCLC 64.1% | NCI-H460 lung 25.1% | HOP-92 NSCLC 26.3% | NCI-H522 lung 23.1% | A549/ATCC NSCLC 37.1% | 786-0 renal 73.4% | COLO 205 colon 16% | DU-145 prostate 57.8% | K-562 leukemia 15.7% | MALME-3M melanoma 62.5% | MDA-MB-231 breast 56.7% | SF-268 CNS 56.4% | SF-295 CNS 24.7% | SF-539 CNS 59% | UACC-257 melanoma 19.5% | M14 melanoma 25.2%

NS(=O)(=O)c1ccc(NC(=O)CSc2ccc(-c3ccccc3)nn2)c(Br)c1
inactive: NCI-H23 lung 59.1% | NCI-H226 lung 20.5% | NCI-H322M lung 64.3% | HOP-62 NSCLC 17.4% | NCI-H460 lung 82.4% | NCI-H522 lung 42.4% | A549/ATCC NSCLC 70.4% | 786-0 renal 19.5% | COLO 205 colon 137% | DU-145 prostate 75.9% | K-562 leukemia 96% | MALME-3M melanoma 72.8% | MDA-MB-231 breast 47.7% | SF-268 CNS 20.8% | SF-295 CNS 69.9% | SF-539 CNS 48.5% | UACC-257 melanoma 100% | M14 melanoma 99.1%
active: HOP-92 NSCLC -20.3%

CCOC(=O)c1sc(N/N=C(\C)c2ccc3c(c2)Nc2ccccc2S3)nc1C
inactive: NCI-H23 lung 13.9% | NCI-H226 lung 34.8% | NCI-H322M lung 45.2% | HOP-62 NSCLC 43.7% | NCI-H522 lung 30.9% | A549/ATCC NSCLC 29.2% | 786-0 renal 33.6% | DU-145 prostate 44.9% | MALME-3M melanoma 31.9% | MDA-MB-231 breast 18.5% | SF-268 CNS 56.9% | SF-539 CNS 33.8% | UACC-257 melanoma 35.8% | M14 melanoma 19.4%
active: NCI-H460 lung 5.63% | HOP-92 NSCLC -9.2% | COLO 205 colon -42.2% | K-562 leukemia 1.72% | SF-295 CNS -14.9%

CCCn1c(O)c(N=Nc2nc(-c3cc4ccccc4oc3=O)cs2)c2cc(Br)ccc21
inactive: NCI-H23 lung 94.8% | NCI-H226 lung 93.9% | NCI-H322M lung 102% | HOP-62 NSCLC 94.8% | NCI-H460 lung 110% | HOP-92 NSCLC 86.3% | NCI-H522 lung 93.4% | A549/ATCC NSCLC 110% | 786-0 renal 75.1% | COLO 205 colon 139% | DU-145 prostate 101% | K-562 leukemia 110% | MALME-3M melanoma 88% | MDA-MB-231 breast 89.2% | SF-268 CNS 89.8% | SF-295 CNS 85.3% | SF-539 CNS 85% | UACC-257 melanoma 107% | M14 melanoma 97.6%

O=c1[nH]c2ccccc2cc1CSc1ccc(Nc2nccc(-c3ccc4ccccc4c3)n2)cc1
active: HOP-92 NSCLC -3.82%
inactive: NCI-H23 lung 18.1% | NCI-H226 lung 19% | NCI-H322M lung 70.1% | HOP-62 NSCLC 74.7% | NCI-H460 lung 24.3% | NCI-H522 lung 71.5% | A549/ATCC NSCLC 22.4% | 786-0 renal 51.7% | COLO 205 colon 25.3% | DU-145 prostate 25.5% | K-562 leukemia 64% | MALME-3M melanoma 39% | MDA-MB-231 breast 30.5% | SF-268 CNS 72.1% | SF-295 CNS 89.6% | SF-539 CNS 16.1% | UACC-257 melanoma 105% | M14 melanoma 69.8%
